The campaign covered roughly 290,000 compounds. About 3,000 (1%) were called active. This is one part of a sample in which actives are shown more often than they occur. Values without a mark were called inactive. Rule as the data show it: active = inhibition mostly above about 36% (no sharp cut-off); inactive = mostly below about 34%.
assay: inhibition of NOD1-driven NF-kB reporter – cell-based, luminescence, uHTS, primary screen (AID 1578); conditions: NOD1-driven NF-kB luciferase reporter cells, at 4 µM, hits give high values;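 also: HEK-293T reporter cells stimulated with the NOD1 agonist gamma-tri-DAP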

Structure (SMILES) | inhibition
Cc1sc2ncn(CC(=O)NCC(=O)N(C)Cc3ccccc3)c(=O)c2c1C | -12.2%
COc1ccc(C(=O)Nc2cc(-c3nn4c(C)nnc4s3)ccc2C)cc1 | -18.2%
O=[N+]([O-])c1ccc(N=Nc2ncc[nH]2)cc1 | 74.2% (active)
Cc1ccc(S(=O)(=O)c2nc(-c3ccccc3F)oc2N2CC(C)OC(C)C2)cc1 (stereo not given) | -20%
Cc1cc(OCCCCn2ccnc2)cc(C)c1Cl | -18.7%
CCOc1ccc(NC(=S)NC(C)c2cccs2)cc1 (stereo not given) | -21.7%
COc1ccc(/C=C2\Sc3ccc(C(=O)NCc4cccnc4)cc3N(C)C2=O)cc1OC | 42.3% (active)
COc1ccc(-c2ncccc2OC(=O)C23CC4CC(CC(C4)C2)C3)cc1OC | -13.7%
COc1ccc(/C=C/C(=O)c2ccncc2)c2ccccc12 | 6.3%
Fc1ccc(-n2nnc(-c3nccs3)n2)cc1 | -26%
CCCCC(c1nnnn1CC1CCCO1)N1CCN(c2ccccc2)CC1 (stereo not given) | -34.5%
CCN(CC)C(=O)c1oc2ccc(S(=O)(=O)N3CCCCCC3)cc2c1C | 20.9%
CCOc1cccc(/C=N/NC(=S)Nc2ccccc2[N+](=O)[O-])c1O | 34.3%
C/C(=N\NC(N)=O)c1ccccc1 | -34.5%
Cc1cc(/C=N/Nc2nc(N)ncc2[N+](=O)[O-])c(C)n1-c1cccc(C(F)(F)F)c1 | -14.7%
COc1ccc(CCC(=O)O)cc1OC | -2.3%
CCOc1cccc(-c2cc(C(=O)Nc3ccon3)c3ccccc3n2)c1 | -14%
Cc1oc(-c2ccc(Cl)cc2)nc1CN1CCC(C(=O)NCCCN2CCCC2=O)CC1 | 17.3%
CCOC(=O)N1CCN(C(=O)c2ccc(CSc3ccc(Cl)cc3)cc2)CC1 | 62.9% (active)
O=[N+]([O-])c1cc(/C=N/n2c(-c3cccnc3)n[nH]c2=S)ccc1Cl | -11.7%
O=C(CN1C(=O)NC2(CCCCC2)C1=O)N1CCN(S(=O)(=O)c2ccccc2)CC1 | -35.1%
Cc1ccccc1NC(=O)COC(=O)c1cccnc1 | -22.1%
O=Nc1c(O)n(Cc2cccc(Cl)c2)c2ccccc12 | 34.1%
CCc1ccc(CNC(=O)CCS(=O)(=O)Cc2ccccc2F)cc1 | 3.9%
CC(=O)Nc1ccc2[nH]c3ccccc3c2c1 | -15.1%
